Measurements reported in the supplement of paper PMC6555819.

Experiments:
Experiment in all cases: PBM binding z-score (relative to random genomic background probes); higher = stronger binding; sequences stand for … in GC…GCGATTGACAGCGTAGAATGAAGG
[1] = test system: FXR:RXRa (NR concentration 270 nM, RXRa partner concentration 90 nM)
Outline: (§1)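 Probes were double-stranded and carried 34-nt variable regions with direct-repeat seeds, single-nucleotide variants, half-site ablations and random human genomic background sequences, printed on custom Agilent 4×180K protein-binding microarrays. Arrays were incubated 1 h with ligand-free nuclear receptor dimers in PBS pH 7.4, 2% milk, 0.02% Triton X-100, 1 mM DTT, 0.2 mg/mL BSA and 0.4 mg/ml salmon testes DNA. Antibodies against each partner (one per run) detected binding, and scanned fluorescence was regression-normalized. Binding z-scores use the random background probes as reference.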

[2] = test system: LXRa:RXRa (NR concentration 270 nM, RXRa partner concentration 90 nM)
Outline: as §1

[3] = test system: LXRa homodimer (NR concentration 270 nM)
Outline: as §1

[4] = test system: LXRb:RXRa (NR concentration 270 nM, RXRa partner concentration 90 nM)
Outline: as §1

[5] = test system: LXRb homodimer (NR concentration 270 nM)
Outline: as §1

[6] = test system: PPARa:RXRa (NR concentration 270 nM, RXRa partner concentration 90 nM)
Outline: as §1

[7] = test system: PPARg:RXRa (NR concentration 180 nM, RXRa partner concentration 90 nM)
Outline: as §1

[8] = test system: PPARg:RXRa 270nM:90nM, anti-RXR (NR concentration 270 nM, RXRa partner concentration 90 nM)
Outline: as §1

[9] = test system: PPARg:RXRa 30nM:10nM, anti-RXR (NR concentration 30 nM, RXRa partner concentration 10 nM)
Outline: as §1

[10] = test system: PPARg:RXRa 90nM:30nM, anti-RXR (NR concentration 90 nM, RXRa partner concentration 30 nM)
Outline: as §1

| Sequence | PBM binding z-score [1] | PBM binding z-score [2] | PBM binding z-score [3] | PBM binding z-score [4] | PBM binding z-score [5] | PBM binding z-score [6] | PBM binding z-score [7] | PBM binding z-score [8] | PBM binding z-score [9] | PBM binding z-score [10] |
| --- | --- | --- | --- | --- | --- | --- | --- | --- | --- | --- |
| CAAACTAGGTCAAGAGTTCAAAGTCCGCTTCCCG | 5.67 | 5.69 | 6.24 | 4.15 | 1.05 | 6.1 | 9.08 | 7.81 | 6.8 | 8.19 |
| AGTCAAAGTTCATCTAGGTAACGTGAGATATGCT | 6.5 | 5.85 | 4.89 | 3.81 | 1.73 | 4.76 | 6.65 | 6.18 | 3.58 | 5.42 |
| ACAGACGGGTGAGTGAAGGTAACTCAGCTGGACG | 0.431 | -0.164 | -0.31 | -0.488 | -0.833 | 0.0344 | 0.424 | -0.249 | -0.296 | -0.268 |
| AGACCGAGGGCACGCTGAGTTGATAGCAGAGTAG | 0.748 | 0.67 | -0.437 | 0.0788 | -0.999 | 1.56 | 0.962 | 0.775 | -0.337 | 0.0427 |
| CGAACTAGGTCAAGGACAGTTAATCTCCGCACGC | 3.29 | 2.36 | 0.153 | 1.58 | -0.0529 | 4.46 | 7.29 | 6.38 | 3.78 | 5.73 |
| TCTATTAGTTTAAGGGCAACCGACGAGTCCGTTT | 1.36 | 1.32 | 0.766 | 1.32 | 0.433 | 1.33 | 0.0687 | 2.32 | 3.91 | 3.18 |
| TCTATTAGTTGATTAGGGCAACCGGAACAGCGGA | 0.61 | 0.628 | 0.183 | 0.539 | 0.503 | 0.953 | 0.188 | 1.84 | 3.7 | 2.79 |
| GCTTGTAGATCAAGGTTAGGAAAGACTAAGCTAA | -0.51 | -0.347 | -0.468 | -0.37 | -0.511 | 0.626 | 0.0578 | 0.548 | -0.199 | 0.557 |
| GATACAGGGTCAAGGCCAGAGAACGCGTATTGAT | 6.78 | 4.32 | 0.0774 | 3.59 | -0.239 | 5.57 | 5.91 | 5.64 | 2.25 | 4.54 |
| TCTGCTAGGTCAACGATGTTCAGCTAATCTGCTA | 3 | 2.22 | -0.237 | 1.39 | -0.31 | 3.1 | 2.54 | 3.01 | 2.01 | 2.42 |
| ACTATTAGTAGAGACGAGGGCAACCGATAGGTTG | 0.0303 | 0.0981 | 0.152 | -0.117 | 0.12 | 0.455 | 1 | 1.21 | 0.245 | 0.958 |
| CCTGCTGGGCCAAAAAGGTCATTGATGCCGATAA | 3.7 | 4.03 | 2.82 | 4.04 | 0.015 | 4.34 | 1.24 | 2.72 | 0.205 | 1.65 |
| TCATATAGGGAAACAGGTGAAAGTCCGTAAGTTA | 1.01 | 1.04 | 0.121 | 1.11 | -0.148 | 1.74 | 1.69 | 3.03 | 4.32 | 3.7 |
| CCTCGGAGTACAGAAGGTCAGAGCTGTCCGCTTT | 1.75 | 3.22 | 1.46 | 1.54 | -0.164 | 2.02 | -0.0233 | 0.921 | -0.606 | 0.4 |
| ACAGACAGGTGATGAAGGTAACTCAGGCTATCAT | -0.17 | -0.295 | -0.208 | -0.204 | -0.527 | 0.152 | 0.816 | -0.0244 | -0.0108 | -0.132 |
| ATACCAAGGTGATCGTGAGGTCGTCGATACTAAC | 1.46 | 1.08 | 0.311 | 0.992 | -0.191 | 1.75 | 0.672 | 0.691 | 0.0309 | 0.54 |
| TCTATTAGTTGAAGGGCAAACGACGAGTCCGTTT | 0.768 | 1.24 | 0.6 | 1.3 | 0.637 | 1.43 | 0.285 | 2.43 | 3.63 | 2.94 |
| CTGCCAAGGTGAACAAGGTCGTTGATTACTATTC | 0.873 | 0.86 | -0.343 | 1.15 | -0.569 | 2.25 | 0.839 | 1.1 | -0.107 | 0.638 |
| GCTATTAGTTGAAAGGGCAACCGGATGATTCTCG | 0.785 | 0.839 | 0.362 | 0.759 | -0.334 | 2.31 | 2.78 | 4.56 | 2.87 | 4.49 |
| GCTGCTACGTCAGGTTGGTCAGCTAACGGGTACG | -0.416 | -0.646 | -0.592 | -0.968 | -0.619 | -0.713 | -0.0701 | -0.954 | -0.756 | -0.888 |
| ATCTCTAGATAAGACTCAGTTCAGTGAAGAACGC | -0.0405 | -0.109 | 0.034 | -0.147 | 0.392 | -0.438 | 0.0934 | -0.337 | 0.0965 | 0.00622 |
| ATATGTTGGTTAAGGGTCATTCAGGTTGGTTCGC | 4.33 | 4.39 | 2.88 | 4.31 | 1.83 | 4.83 | 6.96 | 7.58 | 6.29 | 7.73 |
| ACTAGTTGGTCGGCTGAGGTCACACACAATTCGG | 3.37 | 2.69 | 1.73 | 2.93 | 0.679 | 3.59 | 1.43 | 2.08 | 0.45 | 1.51 |
| CTACCAAGGTGAACAAGATCGTTGATTACTATTC | 0.605 | 0.479 | -0.171 | 0.709 | -0.457 | 1.31 | 0.756 | 0.973 | 0.161 | 0.606 |
